From PubChem BioAssay (NCI)
The panel holds about 83,000 compounds, 20% with a hit somewhere; the sample as a whole holds those more often.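 Interpretation: 100, growth as untreated; towards 0, rising growth inhibition; 0, no net growth; 0 to -100, cell death. Compounds scoring below 10 were considered active.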 A number with no mark means an inactive call. The source made the active and inactive calls.

tested on: SK-MEL-2 melanoma; assay: NCI-60 one-dose screen, 48 h (100 = growth as untreated, 0 = no growth, -100 = all killed); conditions: 10 µM unless noted
Protocol: Growth inhibition of the SK-MEL-2 human tumor cell line is measured as a screen for anti-cancer activity. Cells are grown in 96 well plates and exposed to the test compound for 48 hours. Compounds are tested at a single concentration, which is 10^-5 M for most compounds. The reported endpoint is percent growth (GI% or GIPRCNT), where numbers from 0 - 100% represent growth inhibition, and numbers from -100% - 0 represent cell death. For example, a value of 40 represents 60% growth inhibition. A value of 0 means no net growth occurred over the course of the experiment. A value of -40 indicates 40% of cells at the beginning of the experiment died by the end of the experiment. A value of -100 means all cells are dead at the end of the experiment.
NCI-60 Human Tumor Cell Lines Screen was performed using the standard one-dose NCI protocol, which is described in more detail at https://dtp.cancer.gov/discovery_development/nci-60/default.htm.
Compounds with GIPRCNT values below 10 were considered active. Activity score was based on GIPRCNT using the following formula: […]
Score is 0 for GIPRCNT values of 100 or above, 50 for GIPRCNT values of 0, and 100 for GIPRCNT values of -100.

SMILES	growth
c1cc2ccc1CNCCN1CCNCc3ccc(cc3)Oc3ccc(cc3)CNCCN(CCNCc3ccc(cc3)O2)CCNCc2ccc(cc2)Oc2ccc(cc2)CNCC1	-94.5% (active)
Cn1cc(-c2nnc(-c3cn(C)c4ncccc34)o2)c2ccccc21	34.4%
O=C(CCCSc1nc(-c2ccccc2)cc(-c2ccccc2)n1)NO	3.29% (active)
C[C@]12CCc3nc(Nc4ccccc4)sc3C1=CC[C@@H]1[C@@H]2CC[C@]2(C)/C(=N/NC(N)=S)CC[C@@H]12	66.9%
COc1ccc(NC(=O)Nc2ccc(-c3cccnc3)cc2N2CCC(CO)CC2)cc1	73.6%
CCCCCCCCCCCCCCCCCCNC(=S)N/N=C/c1ccc(OC)c(OC)c1	111%
C=C(C)[C@@H]1CC[C@]2(C(=O)NCCNCCNC(=O)OC(C)(C)C)CC[C@]3(C)[C@H](CC[C@@H]4[C@@]5(C)CCC(=O)C(C)(C)[C@@H]5CC[C@]43C)[C@@H]12	41.7% [100 µM]
CSc1nc2sc3cc(Cl)c(Cl)cc3n2c(=N)c1C#N	102%
COc1ccc(C2CC(c3cc(OC)c(OC)c(OC)c3)=NN2C(C)=O)cc1OCC(=O)Nc1nc2ccc(C(F)(F)F)cc2s1 (stereo not given)	92.3%
CCCCC(CC)COC(=O)C[N+](C)(C)CCOC(c1ccccc1)c1ccccc1 (stereo not given)	-26.9% (active)
Cc1ccc(-c2cc(-c3ccc(C)cc3)nc(NCCNc3ccnc4cc(Cl)ccc34)n2)cc1	-72.6% (active)
Cc1cc(C)c(-c2cc(O)c(-c3c(C)cc(C)cc3C)cc2O)c(C)c1	66%
CS(=O)(=O)c1cccnn1	98.8%
CNc1cc(C(=O)O)nc(NC)n1	103%
O=C(NCCCNC(=O)OCc1ccc2cccc(O)c2n1)OCc1ccc2cccc(O)c2n1	71.3%
CCN(CC)CCCOc1ccc2c(c1)O/C(=C\c1cccc(OC)c1)C2=O	118%
Cn1cc(-c2noc(-c3cn(C)c4ncc(F)cc34)n2)c2cc(Cl)ccc21	101%
CC(C)=CC/C=C(/C)[C@H]1CC[C@]2(C)[C@@H]1CC[C@@H]1[C@@]3(C)CCCNC(C)(C)[C@@H]3CC[C@]12C	-70% [100 µM] (active)
O=C(Nc1cccc(F)c1)c1cc(=O)[nH]c2cc(Br)ccc12	41.2%
C#CCC(C(=O)OCC)C(=O)OCC	107%

SMILES	growth
CN(C)Cc1ccc[nH]1	93.5%
Nc1nnc(CSc2nnc3n(Cc4ccccc4)c(=O)c4c5c(sc4n23)CCCC5)s1	109%
O=S(=O)(NCCCNc1nccc(-c2c(-c3cccc(F)c3)nc3occn23)n1)c1cccc2ccccc12	47.3%
COc1cc2c(cc1OCCCN1CCN(CCCOc3cc4c(cc3OC)C(=O)N3C[C@H](F)C[C@H]3C=N4)CC1)N=C[C@@H]1C[C@@H](F)CN1C2=O	-20.5% (active)
COc1cc(-c2nc(SCCC(C)C)nc(Nc3ccc(S(N)(=O)=O)cc3)c2C#N)cc(OC)c1OC	51.4%
O=C(Nc1ccccc1)Nc1ccc(C(=O)/C=C/c2ccc(N3CCCC3)cc2)cc1	17.9%
O=C(Nc1cccc2cccnc12)c1cc(C(=O)c2ccc(Cl)cc2)n2ccc(-c3ccncc3)cc12	112%
CCN(CC)c1ccc2cc(C(Nc3ccc(Cl)cc3)c3nnnn3C(C)(C)C)c(=O)oc2c1 (stereo not given)	89.5%
CCOC(=O)c1nn(C2CCCCO2)c2ccc(NC(=O)CSc3nc4ccccc4c(=O)[nH]3)cc12 (stereo not given)	105%
COc1ccc(C(=O)/C=C/c2ccccn2)c(O)c1	89.6%
CC1(C)S[C@@H]2[C@H](NC(=O)[C@H](C(=O)O)c3cccs3)C(=O)N2[C@H]1C(=O)O	98.2%
O=C(NCCCCCCCNC(=O)OCc1ccc2c(Cl)cc(Cl)c(O)c2n1)OCc1ccc2c(Cl)cc(Cl)c(O)c2n1	-70.6% (active)
O=C(Nc1cc(-c2cccnc2)nc(NCCCN2CCOCC2)n1)c1cc(Br)cc(C(F)(F)F)c1	81.3%
COc1ccc2c(c1)c(-c1noc(-c3cn(C)c4ncc(F)cc34)n1)cn2C	94%
COc1ccccc1S(=O)Nc1ccccc1 (stereo not given)	82.5%
O=c1[nH]cnc2c1ccn2C1OC(CO)C(O)C1O (stereo not given)	21.2%
CC[C@]1(O)CC2CN(CCc3c([nH]c4ccccc34)[C@@](C(=O)OC)(c3cc4c(cc3OC)N(C=O)[C@H]3[C@@](O)(C(=O)OC)[C@H](OC(C)=O)[C@]5(CC)C=CCN6CC[C@]43[C@@H]65)C2)C1 (stereo not given in full)	18.8%
O=C(C[n+]1ccn(CC(OCc2ccc(Cl)cc2Cl)c2ccc(Cl)cc2Cl)c1)c1ccc(F)cc1 (stereo not given)	-88% (active)
CO[C@H]1CC[C@@]2(C)C(=CC[C@H]3[C@@H]4C[C@H](O)C[C@@]4(C)CC[C@@H]32)C1	67.2%
Cc1ccccc1-n1nnc(C(=O)Nc2nc3ccc(F)cc3s2)c1C	65.3%
